Dicer processing: human Dicer pre-microRNA cleavage inhibition | cat-ELCCA pre-miR-21 Dicer processing, chemiluminescence; hits give high values | z-score at 25 µM | 6% of 47,000 active; in the data active = z-score above about 3, passing the limit was not always enough;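 also: plate controls were vehicle for no effect and no enzyme for full effect; higher signal means more uncleaved substrate so more Dicer inhibition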
Active calls of the source: *. Many of the other results were omitted from the sample, so hits are more common in it than they were.

SMILES | Dicer processing
COc1cc(C2OCC3(CO)C(C)C=C(C)C2C3C)ccc1O (centres undefined) | 0.62
COc1cc(C2SCCS2)cc(Br)c1OS(=O)(=O)c1cc(Cl)cc(Cl)c1 | -0.68
O=C(c1nn2c(c1Br)NC(c1ccccc1)CC2C(F)(F)F)N1CCOCC1 (centres undefined) | 5.2*
CCc1ccc(C(Nc2ccccn2)c2ccc3cccnc3c2O)cc1 (centres undefined) | 8.3
CCc1cc2c(=O)c(-c3nc4ccccc4n3C)coc2cc1O | -0.27
CC(C)(C)OC(=O)C(C)(C)Sc1nc(-c2ccccc2)c(-c2ccccc2)o1 | -0.76
COc1ccc(Cl)cc1NC(=O)Nc1ccc(C(F)(F)F)cn1 | -1.6
COc1ccc(-c2oc3ncn4nc(-c5ccccn5)nc4c3c2-c2ccc(OC)cc2)cc1 | -1.1
O=C1C2C(c3ccc(Cl)cc3)OC3(C(=O)c4ccccc4C3=O)C2C(=O)N1c1ccc(F)cc1F (centres undefined) | 6.1*
Cc1ccc(S(=O)(=O)Nc2ccc(N(C)C)cc2)cc1 | 3.8*
O=C1/C(=C/c2ccc(-c3nn[nH]n3)cc2)C(c2ccccc2)Oc2ccccc21 (centres undefined) | 1.3
CCCCCCCNC(=O)Cn1cnc2c1c(=O)n(C)c(=O)n2C | 4*
N#CCCN(CC1CCCO1)C(=S)Nc1cc(C(F)(F)F)cc(C(F)(F)F)c1 (centres undefined) | -1.8
Cc1cc(C)c2nc(NCc3ccccc3O)sc2c1 | 2.9
CC12CCC(C1)C(C)(C)C2NC(=O)c1ccc(Cl)cc1 (centres undefined) | 0.16
O=c1c2ccccc2nc(SCc2c(F)cccc2Cl)n1-c1cccnc1 | -1.1
CCN(CC)C(=S)Oc1ccc(I)cc1 | 2.5
CC(=O)N(C(C)=O)c1ccc2c3c(cccc13)CC2 | 3
COC(=O)c1ccc(Oc2nc(N(C)C)nc(N(C)C)n2)cc1 | -0.06
O=C1Nc2ccc(S(=O)(=O)NCCO)c3cccc1c23 | 0.31
Cn1nc(OC(C)(C)C(=O)Nc2ccc(Cl)cc2Cl)cc1C(F)(F)F | -1
COc1ccc2ccccc2c1C1OC(=O)C2(CCCCC2)C(=O)C1(C)C (centres undefined) | -0.31
CN1CC=C(/C=C/c2ccccc2)CC1 | 3.8*
Cc1ccc(S(=O)(=O)O/N=C(\N)c2ccc(C(F)(F)F)cc2)cc1 | -1.6
Nc1ccc(-c2nc3cc(N)ccc3n2-c2ccccc2)cc1 | 3.4*
SMILES | Dicer processing
Cc1[nH]cnc1CSCCNC(=O)Nc1cccc(Cl)c1 | 2.6
Cc1cc(Nc2ccc(Cl)c(C(=O)O)c2)n2ncnc2n1 | 1.9
Cc1nnc2c(Oc3ccc(Cl)cc3)nc3ccccc3n12 | -1.4
Cc1ccc(-c2cnc3c(-c4ccccc4)cnn3c2N)cc1 | 1.8
O=S(=O)(c1ccccc1)N1CCC2(Cl)CCCCC2C1c1ccccc1 (centres undefined) | -1.5
O=C1OC(N2CCOCC2)c2ccccc21 (centres undefined) | -0.8
C=C(C)Cc1c(COC)nc(SC)[nH]c1=O | 2.2
Nc1ccccc1SC1CC(=O)N(c2c(F)cccc2Cl)C1=O (centres undefined) | -1.7
O=C(O)c1ccc(N2C(=O)CC(N3CCN(Cc4ccc5c(c4)OCO5)CC3)C2=O)cc1 (centres undefined) | 1.2
Cn1c(-c2ccc(Br)cc2)cnc1NCc1cccc(F)c1 | 2.5
CCC(C(=O)NNC(=O)c1ccc(N(C)C)cc1)c1ccccc1 (centres undefined) | 0.09
CN1C(=O)C(O)(CC(=O)c2ccc(Cl)cc2)c2ccccc21 (centres undefined) | 3.9*
CC1CCCCN1C(=O)C1c2ccccc2Oc2ccccc21 (centres undefined) | 1
Cc1nc(C(F)(F)F)ccc1C(=O)O | 0.22
COc1ccc(-c2cc(C(F)(F)F)n3nc(N)nc3n2)cc1OC | 5.5*
CCC(=O)Oc1cc2c(C(=O)OC(C)C)c(C)oc2cc1Br | -2.5
OCCSCCc1ccncc1 | -0.59
CC(=O)NC(Nc1ccccc1F)(C(F)(F)F)C(F)(F)F | -0.49
CCc1cccc(C)c1NC(=S)NCCC(=O)O | -1
COc1ccc(Nc2nc(-c3cccnc3)cs2)cc1 | 1.6
O=C(O/N=C1\CCCc2[nH]c3ccccc3c21)c1ccc(Cl)cc1Cl | 0.99
COc1ccc(O)c(C2=NN3C(C2)c2ccccc2OC3c2cccnc2)c1 (centres undefined) | -0.42
C/C(=N\NC(=O)c1ccc(Cl)cc1)c1ccccc1O | 33*
O=C(O)CCCC(=O)c1c[nH]c2ccccc12 | 0.77
CC(C)(C)Nc1c([N+](=O)[O-])c(=O)sc2ccccc12 | -0.95
SMILES | Dicer processing
COC(=O)C1=C(O)CSC1=Nc1ccccc1 | 0.42
CCCCOc1ccc(N2C(=O)C3C4c5ccccc5C(CO)(c5ccccc54)C3C2=O)cc1 (centres undefined) | 3.3*
O=c1cc(O)c2cc(Br)ccc2o1 | 0.36
O=c1c(N2CCOCC2)nnc2sc3ccccc3n12 | 4.3*
CCc1ccc(C(=O)/C=C/Sc2nc3ccc(C)cc3[nH]2)cc1 | 0.92
FC(F)(F)c1ccc(Sc2cc(C(F)(F)F)nc3cc(Cl)cc(Cl)c23)nc1 | -0.02
O=[N+]([O-])c1ccc(/C=N/Nc2nccc(-c3cccnc3)n2)cc1 | 0.3
COc1ccc(-c2noc(CSc3nc4ccc(C)cc4[nH]3)n2)cc1OC | -1
CCOC(=O)/C(C#N)=C/c1ccc(Br)cc1 | 0.77
O=C1ON(c2ccccc2)C(=O)/C1=C/c1ccccc1 | 0.17
Fc1ccccc1CSc1nnc([C@@H]2CCCN2)o1 | 0.39
COCCCNC(=S)NNC(=O)CSCc1c(C)c(C)c(C)c(C)c1C | -0.98
CC(=O)NC12CC3CC(C1)CC(O[N+](=O)[O-])(C3)C2 | -1.6
Cc1ccc(S(=O)(=O)OC2=C(C#N)CCN(S(=O)(=O)c3ccc(Cl)cc3)c3cc(Cl)ccc32)cc1 | -0.89
Nc1nc2ccc(Oc3ccc4nc(N)sc4c3)cc2s1 | 3.7*
CCc1ccc(N2C(=O)C3NN=C(C(=O)OCc4ccccc4)C3C2=O)cc1 (centres undefined) | 0.43
COc1ccc2c(c1)CCCN2Cc1c[nH]c2ccccc12 | -1.9
C/C(=N\NC(N)=O)C1(CC(C)C)CCCCC1 | -0.19
Cc1ccc(-c2nnc(N3CCOCC3)c3ccccc23)cc1C | 2
O=C1CCC(=O)N1CC(=O)N1c2ccccc2Sc2ccccc21 | -0.22
CC(C)[C@H](NS(=O)(=O)c1ccc(F)cc1)C(=O)O | 1.3
CSc1cccc(N2C(=O)CC3(CCCC3)CC2=O)c1 | -1.6
CC1(C)Cc2nc3sc4c(NCC5CCCO5)ncnc4c3cc2CO1 (centres undefined) | 5.7*
CC1=NN(c2ccccc2)C(=O)/C1=C1/SC(C(=O)c2ccccc2)=NN1c1ccc(Cl)cc1 | -1.2
O=C(O)c1cccc2cccc(C(=O)O)c12 | 3.9*
SMILES | Dicer processing
O=C(CSc1nnnn1-c1ccccc1)Nc1ncc(Br)s1 | -1.3
CCn1c2c(c(=O)[nH]c1=O)C(c1cccc(Cl)c1)C1=C(N2)c2ccccc2C1=O (centres undefined) | -0.43
Cc1ccc(Cc2cn3cc(-c4ccccc4)nc3s2)cc1 | -0.16
O=C(NC1=NCCS1)c1cc2ccccc2o1 | 3.6*
COc1ccc(C2C(C(=O)OC(C)C)=C(C)NC3=C2C(=O)CCC3)c(OC)c1 (centres undefined) | 0.75
CCCCCc1c(O)nc(SCCN2CCOCC2)n(-c2ccccc2)c1=O | 3.3*
c1cc(-c2nc3c4c5c(sc4ncn3n2)CCCCC5)ccn1 | 0.59
COc1ccc(-c2c(C(F)(F)F)oc3cc(O)cc(O)c3c2=O)cc1 | 5.3*
COc1nc(-c2ccc(C)cc2)ccc1-c1noc(C)n1 | 0.89
COC(=O)c1c(C)oc2ccc(OC(=O)N3CCOCC3)cc12 | 5.7*
